# SENP8 block-1: human SENP8 protease inhibitors, primary screen, biochemical, fluorescence, Nedd8 protein substrate, uHTS | Sentrin-specific protease 8 (Homo sapiens), Q96LD8 | recombinant SENP8 | inhibition, % at 20 µM | actives 0.64% (n = 360,000) | AID 602440, 2012; in the data active = inhibition mostly above about 40%, no sharp cut-off; inactive = mostly below about 27%
# Target sequence (Q96LD8 whole entry, looked up): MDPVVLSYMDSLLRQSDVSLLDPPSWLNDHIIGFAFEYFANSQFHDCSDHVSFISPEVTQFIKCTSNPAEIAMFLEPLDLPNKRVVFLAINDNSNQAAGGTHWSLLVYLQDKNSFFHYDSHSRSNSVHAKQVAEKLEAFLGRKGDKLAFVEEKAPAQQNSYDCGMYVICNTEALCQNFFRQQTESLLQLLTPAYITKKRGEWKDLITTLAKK
# SENP7 block: SENP7 protease inhibitors, primary screen, biochemical, luminescence, uHTS | Sentrin-specific protease 7 (Homo sapiens), Q9BQF6 | recombinant SENP7, Z-RLRGG-aminoluciferin luminescence, 40 min | inhibition, % at 5 µM | actives 1.5% (n = 330,000) | AID 434973, 2010;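 active = inhibition above about 50% at the single test dose, limit read from the data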;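 note: plate controls were DMSO with enzyme for no effect and no enzyme buffer wells for full effect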
# SENP6 inh: SENP6 protease inhibitors, primary screen, biochemical, luminescence, uHTS; Sentrin-specific protease 6 (Homo sapiens), Q9GZR1; Recombinant SENP6 catalytic domain, aminoluciferin luminescence; inhibition, % at 10 µM; actives 1.8% (n = 330,000);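 active = inhibition above about 50% at the single tested dose, limit read from the data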;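 note: plate controls were DMSO wells with enzyme for no effect and DMSO wells lacking enzyme for full effect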
# SENP8 block-2: SENP8 protease inhibitors, primary screen, biochemical, luminescence. Sentrin-specific protease 8 (Homo sapiens), Q96LD8. purified SENP8, Z-RLRGG-aminoluciferin cleavage. inhibition, % at 10 µM. actives 1.2% (n = 330,000). AID 2540, 2010; in the data active = inhibition above about 50%
# HSP90 refold inh: HSP90 inhibitors, primary screen, cell lysate, luminescence | Heat shock protein HSP 90 (rabbit reticulocyte lysate; luciferase refolding) | Rabbit reticulocyte lysate, luciferase refolding luminescence, 3 h | inhibition, % at 5.6 µM | actives 0.91% (n = 290,000) | AID 1789, 2009;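 active = inhibition above the screen-wide mean plus 3 SD, computed separately per campaign, cut at about 16% in these data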;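 note: 0% = DMSO wells and 100% = 60 µM geldanamycin wells; inhibitors lower the luminescence because luciferase stays unfolded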
# SENP8 conf: SENP8 protease inhibitors, retest, confirmation, biochemical, luminescence, single concentration | inhibition, % at 12.5 µM | Recombinant SENP8, Z-RLRGG-aminoluciferin luminescence, 60 min | actives 40% (n = 6,200) | shares compounds with SENP7 block;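 active = mean inhibition across replicates above about 50%, limit read from the data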
# SENP6 confirm: SENP6 protease inhibitors, confirmation, biochemical, luminescence, single concentration; shares compounds with SENP7 block; actives 58% (n = 6,200); recombinant SENP6, Z-RLRGG-aminoluciferin luminescence; inhibition, % at 12.5 µM
# SENP7 confirm: SENP7 protease inhibitors, retest, confirmation, biochemical, luminescence, single concentration; shares compounds with SENP7 block; recombinant SENP7, Z-RLRGG-aminoluciferin luminescence, 40 min; inhibition, % at 12.5 µM; actives 69% (n = 6,200); AID 488917, 2010
# Casp3 SENP sel: caspase-3 protease inhibitors, confirmation, selectivity assay for SENP inhibitor project, biochemical, single concentration; shares compounds with SENP7 block; purified caspase-3, Z-DEVD-aminoluciferin luminescence, 60 min; inhibition, % at 12.5 µM; actives 60% (n = 6,200); AID 488918, 2010;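 active = mean inhibition above about 50%, limit read from the data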;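 note: plate controls were enzyme with DMSO for no effect and wells without caspase-3 for full effect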
# Target sequence (P42574 28-227 limits assumed): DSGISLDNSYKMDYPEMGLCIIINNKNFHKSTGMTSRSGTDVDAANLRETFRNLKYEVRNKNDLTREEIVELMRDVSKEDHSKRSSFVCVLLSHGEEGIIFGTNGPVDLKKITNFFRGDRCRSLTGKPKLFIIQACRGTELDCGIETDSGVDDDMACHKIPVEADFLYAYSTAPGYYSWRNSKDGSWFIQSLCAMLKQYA
# Luc interf: interferes with luciferase luminescence in SENP counter-screen. shares compounds with SENP7 block. Pre-incubated SENP8/Z-RLRGG-aminoluciferin, luciferase luminescence interference. inhibition, % at 12.5 µM. actives 39% (n = 6,200). AID 488919;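 active = mean inhibition above about 50% when retested at one dose, limit read from the data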;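 note: plate controls were DMSO wells with completed reaction for no effect and substrate without enzyme for full effect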
# The depositor's hits bear a star; i = inactive; · = no result given. A selection: hits, their analogues and other compounds. The true share with any hit is near 2.7%.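 Rule for the calls, unless noted: active = mean inhibition above about 50% in the one-dose retest (limit read from the data); inactive = the rest.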
SMILES,SENP8 block-1,SENP7 block,SENP6 inh,SENP8 block-2,HSP90 refold inh,SENP8 conf,SENP6 confirm,SENP7 confirm,Casp3 SENP sel,Luc interf
N/C(=N\OC(=O)c1ccco1)c1ccc(Cl)cc1,5,88*,94*,79*,2,23,12,30,38,30
O=C(O/N=C(\c1ccccc1)c1ccncc1)c1ccccc1Cl,7,-1,-38,-13,5,·,·,·,·,·
CN1C(=O)/C(=C/c2coc3ccc(O)cc3c2=O)SC1=S,23,80*,79*,56*,-2,15,20,13,26,4
O=C(CNc1ccc2ccccc2c1)N/N=C/c1ccc(C(=O)O)cc1,-203,0,-10,3,0,·,·,·,·,·
O=C(COC(=O)c1cc(C(F)(F)F)cc(C(F)(F)F)c1)NCc1ccc(Cl)cc1,11,6,-6,2,-5,·,·,·,·,·
O=C(Nc1ccc2c(c1)OCCO2)c1ccccc1F,10,78*,76*,58*,14,69*,68*,92*,90*,81*
O=C(CSc1nnc(-c2ccccc2)c(-c2ccccc2)n1)N1CCc2ccccc21,20,4,16,-2,-1,·,·,·,·,·
O=C(c1cnn(-c2ccccc2)c1)c1ccc2ccccc2c1O,14,86*,7,41,1,12,16,0,27,1
O=C(c1cc(-c2ccc(O)cc2)on1)N1CCCC1,10,7,39,14,12,·,·,·,·,·
Cc1cc(-c2ccc3c(c2)COc2c4ccccc4nn2-3)on1,-356,49,93*,86*,·,-28,7,37,26,7
COc1ccccc1NC(=O)c1csc2c1CCCC2,-59,3,-4,5,0,·,·,·,·,·
N#C/C(=C/c1ccco1)c1nc2ccccc2s1,-10,78*,38,86*,2,82*,86*,95*,85*,55*
Cc1ccc(N(CCC#N)C(=O)CN2C(=O)NC(Cc3ccccc3)C2=O)cc1 (stereo not drawn),5,-7,-18,-5,-3,·,·,·,·,·
O=C(Nc1cc2nn(-c3ccccc3)nc2cc1Cl)c1ccco1,-480,8,11,-4,-2,·,·,·,·,·
Oc1ccc(N=Nc2ccccc2)cc1,29,68*,82*,74*,11,81*,80*,91*,57*,83*
CC1CN(C(=S)Nc2cccc(Cl)c2)CC(C)O1 (stereo not drawn),8,7,3,-5,0,·,·,·,·,·
Cc1ccccc1/C(N)=N/OC(=O)/C=C/c1ccccc1,14,60*,67*,37,-1,51*,52*,83*,71*,64*
CC1=NN(C(N)=S)C(=O)C1N=Nc1cccc(C(=O)O)c1 (stereo not drawn),27,91*,93*,85*,13,92*,92*,100*,84*,47
COc1ccc(C(=O)CC(=O)c2ccccc2O)cc1,-25,45,51*,44,-2,48,47,83*,50,54*
Cc1ccc(C(C[N+](=O)[O-])c2c(C)[nH]n(-c3ccccc3)c2=O)cc1 (stereo not drawn),61*,39,54*,26,2,25,50,24,3,6
Cc1ccc2c(c1)COc1c3ccc(C(=O)NCC4CC4)cc3nn1-2,-327,-2,0,0,·,·,·,·,·,·
COc1ccc(S(=O)(=O)N(CC(=O)O)c2ccc(C)cc2)cc1,23,6,-1,3,1,·,·,·,·,·
CCOc1ccc2nc(NC(=O)Cc3cccs3)sc2c1,0,47,64*,26,3,57*,54*,80*,32,14
Cc1cccc(OCC(=O)O/N=C(\N)c2ccccn2)c1C,16,5,47,-5,-2,·,·,·,·,·
Cc1oc(-c2cccc(Cl)c2)nc1CN1CCCC(C(=O)NCCCN2CCOCC2)C1 (stereo not drawn),21,-4,-2,0,7,·,·,·,·,·
SMILES,SENP8 block-1,SENP7 block,SENP6 inh,SENP8 block-2,HSP90 refold inh,SENP8 conf,SENP6 confirm,SENP7 confirm,Casp3 SENP sel,Luc interf
FC(F)Oc1ccc(NC(=S)N2CCc3ccccc32)cc1,6,11,50*,23,1,2,-7,23,8,9
COc1ccc(NC(=O)Nc2nnc(-c3cccs3)s2)cc1,-134,5,-4,2,-2,·,·,·,·,·
Cc1ccc(-c2noc(-c3cc4ccccc4oc3=O)n2)cc1,-448,-5,18,0,-2,·,·,·,·,·
Cc1cccc(-c2noc(-c3cc4ccccc4oc3=O)n2)c1,-488,82*,11,0,-9,20,21,21,38,3
CC(=O)c1sc(NC(=O)c2cccc(C)c2)nc1C,-13,63*,67*,47,12,43,61*,88*,78*,24
Cc1ccc(SC2=C(Sc3ccc(C)cc3)C(=O)c3ccccc3C2=O)cc1,-93,12,62*,40,7,10,11,16,11,5
O=C(c1ccccc1)c1cccc(C(=O)c2ccccc2)c1,8,-4,-2,-13,·,·,·,·,·,·
COc1ccc(-c2csc(Nc3cccc(C)n3)n2)cc1C,17,·,·,·,-1,·,·,·,·,·
Cc1c(C(=O)N2CCOCC2)[nH]c2c1C(=O)CC(c1ccc(Cl)cc1)C2 (stereo not drawn),22,2,0,3,-1,·,·,·,·,·
Clc1ccc(OCc2nc(-c3ccccn3)no2)c(Br)c1,6,90*,95*,91*,7,82*,95*,99*,86*,75*
Cn1c(C(=O)O)cc2cc(Oc3ccccc3)ccc21,-25,13,80*,64*,1,7,66*,82*,71*,72*
CC(=O)Nc1cccc(NC(=S)Nc2cccc3ccccc23)c1,-467,22,45,24,6,·,·,·,·,·

# From PubChem
